Test systems include SR leukemia; OVCAR-8 ovarian; OVCAR-5 ovarian; OVCAR-4 ovarian; SK-OV-3 ovarian; IGROV1 ovarian; OVCAR-3 ovarian; HS 578T breast; NCI/ADR-RES ovarian; T-47D breast; BT-549 breast; MDA-MB-435 melanoma; SW-620 colon; MCF7 breast; HCT-116 colon; HCC-2998 colon; KM12 colon; RPMI-8226 leukemia.
Assay in all cases: NCI-60 one-dose screen, 48 h (100 = growth as untreated, 0 = no growth, -100 = all killed)
Conditions in all cases: 10 µM unless noted

About 83,000 compounds went through this panel and 20% of them were active in at least one assay; those are over-represented in the sample as a whole.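 Values shown are percent growth following 48 h exposure of cells in 96-well plates to a single concentration of compound; below 10 was considered active.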 Unmarked numbers belong to inactive results. Active and inactive are the calls of the source.

In the case of `CC(=O)OC(C)COc1ccc(-c2ccccc2)cc1` (stereo not drawn), the growth is 97.1% with SR leukemia; 95.9% in the experiment with OVCAR-8 ovarian; 96.8% in the experiment on OVCAR-5 ovarian; 106% in the experiment with OVCAR-4 ovarian; 109% with SK-OV-3 ovarian; 112% with IGROV1 ovarian. In addition, the growth with OVCAR-3 ovarian is 107%; in the experiment on HS 578T breast, 103%; in the experiment on NCI/ADR-RES ovarian, 118%; with T-47D breast, 88.6%; in the experiment with BT-549 breast, 98.6%; in the experiment with MDA-MB-435 melanoma it was 98.6%. In addition, the growth in the experiment with SW-620 colon is 100%; with MCF7 breast, 103%; with HCT-116 colon, 81.2%; with HCC-2998 colon it was 104%; in the experiment with KM12 colon it was 98.8%.

`CCc1ccc(-c2ccc(Nc3ccccc3)nn2)cc1S(N)(=O)=O`: the growth with SR leukemia was 9.58% (active); in the experiment on RPMI-8226 leukemia, 27.8%; in the experiment with OVCAR-5 ovarian it was 93%; in the experiment with OVCAR-4 ovarian, 87.1%; with SK-OV-3 ovarian it was 96.8%; with IGROV1 ovarian, 106%. The growth in the experiment with OVCAR-3 ovarian is 63.8%; in the experiment with HS 578T breast it was 84.1%; in the experiment on NCI/ADR-RES ovarian, 85.6%; in the experiment with T-47D breast, 53.3%; in the experiment on BT-549 breast it was 83.3%; in the experiment on MDA-MB-435 melanoma it was 36.1%. The growth is 54.1% with SW-620 colon; 84.3% in the experiment on MCF7 breast; 72.6% in the experiment on HCT-116 colon; 85.4% in the experiment with HCC-2998 colon; 40.6% in the experiment with KM12 colon.

On to `O=c1c(CNc2ccc(S(=O)(=O)Nc3nccs3)cc2)coc2ccccc12`, for which the growth in the experiment on SR leukemia was 94.7%; in the experiment with RPMI-8226 leukemia, 92.1%; in the experiment with OVCAR-4 ovarian, 99.9%; in the experiment on IGROV1 ovarian, 101%; in the experiment with OVCAR-3 ovarian it was 110%; with NCI/ADR-RES ovarian it was 102%. The growth in the experiment on T-47D breast was 94.3%; in the experiment with BT-549 breast, 99.5%; in the experiment with MDA-MB-435 melanoma, 112%; in the experiment with SW-620 colon it was 101%; in the experiment with MCF7 breast, 110%; in the experiment with HCT-116 colon, 100%. Also, the growth in the experiment on HCC-2998 colon was 105%; with KM12 colon, 111%.

`COc1cc(-c2cc(-c3nc4ccccc4[nH]3)[nH]n2)cc(OC)c1OC`: the growth is 11.1% in the experiment on SR leukemia; -24.9% (active) in the experiment on RPMI-8226 leukemia; 93.9% with OVCAR-5 ovarian; 44.3% in the experiment on OVCAR-4 ovarian; 42.4% with SK-OV-3 ovarian; 33.8% in the experiment on OVCAR-3 ovarian. Moreover, the growth in the experiment on NCI/ADR-RES ovarian is 36.2%; in the experiment on T-47D breast it was 6.65% (active); in the experiment with BT-549 breast it was 36.4%; in the experiment with MDA-MB-435 melanoma it was 19.2%; in the experiment on SW-620 colon, 59.4%; with MCF7 breast, 44.2%. Besides, the growth in the experiment on HCT-116 colon was 38.7%; in the experiment with KM12 colon, 27%.

As for `Nc1c(C(=O)Nc2cccc(Br)c2)sc2nc3c(cc12)C(=O)CCC3`, the growth is 13.7% with SR leukemia; 38.3% in the experiment with RPMI-8226 leukemia; 59.3% in the experiment on OVCAR-5 ovarian; 77.2% in the experiment on OVCAR-4 ovarian; 5.74% (active) with SK-OV-3 ovarian; 44% in the experiment on IGROV1 ovarian. Also, the growth in the experiment on OVCAR-3 ovarian is 5.48% (active); in the experiment on NCI/ADR-RES ovarian, 26.9%; in the experiment with T-47D breast, 30%; in the experiment with BT-549 breast, 57.8%; in the experiment with MDA-MB-435 melanoma it was -53.3% (active); in the experiment on SW-620 colon it was 25%. Moreover, the growth in the experiment on MCF7 breast was 22.1%; in the experiment with HCT-116 colon it was 33.4%; in the experiment on HCC-2998 colon, 38.2%; in the experiment on KM12 colon, 18.6%.

In the case of `COc1cc(C(=O)/C=C/c2cc(-c3ccc4c(c3)OCO4)n[nH]2)cc(OC)c1OC`, the growth is -25.3% (active) in the experiment on SR leukemia; -42.4% (active) with RPMI-8226 leukemia; 57.6% in the experiment with OVCAR-5 ovarian; 27.7% in the experiment on OVCAR-4 ovarian; 60.8% in the experiment on SK-OV-3 ovarian; 64.8% with IGROV1 ovarian. Moreover, the growth with OVCAR-3 ovarian was -17.8% (active); in the experiment with NCI/ADR-RES ovarian it was -13.5% (active); in the experiment with T-47D breast, 19.7%; in the experiment with BT-549 breast, -11.2% (active); in the experiment on MDA-MB-435 melanoma, 40%; in the experiment with SW-620 colon it was -15.1% (active). In addition, the growth in the experiment with MCF7 breast was 6.06% (active); in the experiment on HCT-116 colon, 6.54% (active); with HCC-2998 colon, 85.4%; in the experiment on KM12 colon, 1.81% (active).

In the case of `COc1ccccc1CNc1nc(N)nc2[nH]c3ccc(O)cc3c12`, the growth in the experiment with SR leukemia was 4.16% (active); with RPMI-8226 leukemia it was 48.8%; in the experiment with OVCAR-8 ovarian it was 53.7%; in the experiment with SK-OV-3 ovarian, 73.4%; with IGROV1 ovarian, 50.9%; in the experiment on OVCAR-3 ovarian it was 44.6%. Further, the growth with HS 578T breast is 59.2%; with NCI/ADR-RES ovarian it was 82.6%; in the experiment on T-47D breast it was 32.1%; with BT-549 breast, 62.8%; in the experiment with MDA-MB-435 melanoma, -27.6% (active); with SW-620 colon, 25.9%. Besides, the growth with MCF7 breast was 19.2%; in the experiment with HCT-116 colon, 31%; with KM12 colon it was 22.4%.

For `COc1ccc2c(c1)C/C(=C\c1cc(-c3ccc4c(c3)OCO4)n[nH]1)C2=O`, the growth with SR leukemia is 73.7%; with RPMI-8226 leukemia, 45.8%; in the experiment on OVCAR-5 ovarian, 98.3%; with OVCAR-4 ovarian it was 90.9%; with SK-OV-3 ovarian, 95.6%; with IGROV1 ovarian it was 99.1%. For the same compound, the growth was 71.3% in the experiment with OVCAR-3 ovarian; 99.4% with HS 578T breast; 109% with NCI/ADR-RES ovarian; 23% with T-47D breast; 93.9% in the experiment on BT-549 breast; 93% in the experiment with MDA-MB-435 melanoma. Besides, the growth in the experiment with SW-620 colon was 96.6%; in the experiment with MCF7 breast, 34.8%; in the experiment with HCT-116 colon, 93.3%; with HCC-2998 colon it was 105%; in the experiment on KM12 colon, 85.7%.

Turning to `COc1cc(-c2cc(-c3nc4ccc(F)cc4[nH]3)[nH]n2)cc(OC)c1OC`, the growth in the experiment on SR leukemia was 12.6%; with RPMI-8226 leukemia, -37.3% (active); with OVCAR-5 ovarian, 88.5%; with OVCAR-4 ovarian it was -2.29% (active); with SK-OV-3 ovarian, 13.3%; in the experiment on IGROV1 ovarian it was 43.6%. Further, the growth in the experiment on OVCAR-3 ovarian was 24%; with NCI/ADR-RES ovarian, -6.05% (active); with T-47D breast, -21.3% (active); with BT-549 breast it was 6.58% (active); in the experiment on MDA-MB-435 melanoma, 5.65% (active); in the experiment with SW-620 colon, 52.1%. The growth with MCF7 breast was 9.15% (active); in the experiment on HCT-116 colon it was 31.2%; with HCC-2998 colon, 66.6%; in the experiment with KM12 colon it was 12.9%.

For `COc1ccc2nc(-c3cc(-c4cc(OC)c(OC)c(OC)c4)n[nH]3)[nH]c2c1`, the growth with SR leukemia is 13.8%; in the experiment with RPMI-8226 leukemia, -50.6% (active); with OVCAR-5 ovarian, 58.8%; in the experiment with OVCAR-4 ovarian, -21.9% (active); with SK-OV-3 ovarian it was 33.8%; in the experiment on IGROV1 ovarian, 18.7%. For the same compound, the growth was -29% (active) in the experiment with OVCAR-3 ovarian; -0.97% (active) in the experiment with NCI/ADR-RES ovarian; -31.2% (active) with T-47D breast; 3.56% (active) with BT-549 breast; -25.4% (active) in the experiment on MDA-MB-435 melanoma; 21% in the experiment on SW-620 colon. In addition, the growth is -6.38% (active) in the experiment on MCF7 breast, 12.7% in the experiment on HCT-116 colon, 49.6% in the experiment with HCC-2998 colon and -30% (active) in the experiment on KM12 colon.

These data come from PubChem BioAssay (NCI).
